# Laboratory results: PubChem BioAssay
# “And” between values parts separate entries of the source, which are not always exact repeats. Equal values may be shown once. The source made the active and inactive calls.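 The calls were made as follows: active = compounds killing one labelled cell type while sparing the other, by normalised counts and ratio limits, not self-fluorescent; inactive = the rest.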
# Test: differential killing of epithelial or mesenchymal cells, primary screen, imaging, PC-3E GFP, TEM4-18 mCherry, co-culture (AID 1345086);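 also: cells exposed to compound for 72 h before imaging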;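 as to red/green cell ratio (normalised): normalised mesenchymal count divided by normalised epithelial count so high means epithelial killing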
# Conditions: imaging cell counts, at 1 µM; for red/green cell ratio (normalised): actives lie on both sides, counts scaled to control wells, 1 = unselective
# [1] = measured here: epithelial PC-3E GFP cell survival
# [2] = measured here: mesenchymal TEM4-18 mCherry cell survival
SMILES,red/green cell ratio (normalised),normalised cell number [1],normalised cell number [2]
COC(=O)N/N=C/c1c[n+]([O-])c2ccccc2[n+]1[O-],0.65 (inactive),1.24,0.81
O=C1NCC2(CCN(CCc3ccccc3)CC2)O1,0.97 (inactive),1.16,1.12
Cc1cc(O)cc(C)c1Cl,1.31 (inactive),0.7,0.93
CN(C)[C@@H]1C(=O)C(C(N)=O)=C(O)[C@@]2(O)C(=O)C3=C(O)c4c(O)ccc(Cl)c4[C@@H](O)[C@H]3C[C@@H]12,0.96 (inactive) and 1.05 (inactive),1.09 and 1.32,1.05 and 1.38
CCN(CC)CCOC(=O)C(c1ccccc1)C1CCCCC1 (centres undefined),0.94 (inactive),0.95,0.89
O=c1ccc2ccccc2o1,1.12 (inactive),0.98,1.1
CC(=O)OC(C)C[N+](C)(C)C (centres undefined),1.16 (inactive),0.97,1.13
CCOC(=O)NNc1nncc2ccccc12,0.96 (inactive),0.94,0.9
COc1cc(C(=O)NCc2ccc(OCCN(C)C)cc2)cc(OC)c1OC,0.88 (inactive),1.34,1.18
CN1CCCN=C1COC(=O)C(O)(c1ccccc1)C1CCCCC1 (centres undefined),1.18 (inactive),1.21,1.43
O=C(COc1ccc(Cl)cc1)N1CCN(Cc2ccc3c(c2)OCO3)CC1,0.96 (inactive),0.94,0.9
COc1ccc(-c2cc(C(F)F)nn2-c2ccc(S(N)(=O)=O)cc2)cc1F,0.98 (inactive),1.12,1.1
CCN(CC)C(=O)N1CCN(C)CC1,1.18 (inactive),1.2,1.42
